# HT1080-NT tox: qHTS for induction of synthetic lethality in tumor cells producing 2HG: qHTS for the HT-1080-NT fibrosarcoma cell line | HT-1080-NT fibrosarcoma viability, CellTiter-Glo ATP luminescence, 48 h | Potency, µM (titrated, usually from 46.1 µM), without a hit: at the top dose activity, negative = less viability, most hits filed as cytotoxic | hit rate 1.6% among 360,000;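 further: NT is the 2HG producing partner of a matched IDH1 knockdown line; potency means the concentration at half of the fitted maximal effect; 0% = DMSO-treated cells and -100% = media-only wells without cells; nearly all actives have a fitted effect of over 55% in size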
#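 Luminescent CellTiter-Glo readout after 48 hours of compound exposure at 37 degrees C defined viability of HT-1080-NT cells. Activity was normalized to DMSO wells and cell-free media wells; concentration-response curves were fitted and assigned curve classes.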
# HT1080 IDH1KD tx: qHTS for induction of synthetic lethality in tumor cells producing 2HG: qHTS for the HT-1080-IDH1KD cell line; HT-1080 IDH1 knockdown viability, ATP luminescence, 48 h; Potency, µM (top dose mostly 46.1 µM), without a hit: at the highest dose activity, negative = toxicity, hits mostly cytotoxic; hit rate 2% among 360,000; AID 686971, 2013;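 further: potency means the concentration at half of the fitted maximal effect; 0% = DMSO wells and -100% = cell-free medium wells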
#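 Using the IDH1-knockdown HT-1080 line run in the same batch and compound series as the NT line, viability after 48 h at 37 °C was determined by CellTiter-Glo luminescence and expressed as % activity.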
# ELG1 DNA repair: qHTS screen for small molecules that inhibit ELG1-dependent DNA repair in human embryonic kidney (HEK293T) cells expressing luciferase-tagged ELG1; HEK293T ELG1-luciferase reporter, luminescence, 16 h; DNA damage induced by 5-fluorouridine; Potency, µM (doses to about 46.1 µM), for inactives: top-dose activity change, negative = inhibition, hits mostly inhibitors; hit rate 2.3% among 330,000; further: potency means the concentration at half of the fitted maximal effect; nearly all actives have a fitted effect of over 55% in size
#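 Quantitative HTS, concentration-response format. 2,000 cells/well co-treated with 5-fluorouridine and compound, 16 hr in 5% CO2 at 37 °C; ONE-Glo luminescence read after 30 min.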
# IL-1B inflam inh: qHTS for Inhibitors of Inflammasome Signaling: IL-1-beta AlphaLISA Primary Screen | THP-1 LPS/ATP IL-1B secretion, AlphaLISA, 16 h; stronger effect = lower value | activity change, % at 57.5 µM | hit rate 4.7% among 360,000 | AID 743279, 2014; in the data active means activity change below about -50%; inconclusive means mostly about -30% to -49%
#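 Secreted IL-1B measured by AlphaLISA bead assay after 16 h compound exposure of THP-1 cells; compounds (final up to 57.5 uM) added 1 h before LPS (250 ng/mL) and ATP (1.25 mM) stimulation; lower signal means less secretion.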
# TDP1 cell CPT: qHTS for Inhibitors of human tyrosyl-DNA phosphodiesterase 1 (TDP1): qHTS in cells in presence of CPT; hit rate 12% among 420,000; chicken DT40 Tdp1-/-;hTDP1 cells + 20 nM CPT, ATP luminescence, 48 h; Potency, µM (doses to about 46.2 µM), for inactives: at the highest dose activity change, negative = growth inhibition, hits mostly inhibitors; further: potency means the concentration at half of the fitted maximal effect; nearly all actives have a fitted effect of over 55% in size
#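 Chicken DT40 Tdp1-/- cells complemented with human TDP1, 400 cells/well, exposed to compounds plus 20 nM camptothecin for at least 48 h at 37 C; viability read as ATP content by CellTiter-Glo luminescence.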
# TDP1 cell noCPT: qHTS for Inhibitors of human tyrosyl-DNA phosphodiesterase 1 (TDP1): qHTS in cells in absence of CPT; AID 686978, 2013; DT40 Tdp1-/- hTDP1 cells, no CPT, ATP luminescence, 48 h; Potency, µM (highest dose often 46.2 µM), inactives show at the highest dose activity change, negative = growth inhibition, most hits filed as inhibitors; hit rate 15% among 420,000; further: potency means the concentration at half of the fitted maximal effect; nearly all actives have a fitted effect of over 55% in size
#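 Stably hTDP1-transfected Tdp1-null chicken DT40 cells were treated with library compounds minus camptothecin and grown for at least 48 hr at 37 °C, after which cellular ATP was quantified by luminescence.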
# Numbers without * were called inactive; ? = inconclusive; . = not tested or not shown. In the library only some 19% were active in any assay of this set; here they are far more common. Unless noted, the call rests on the fitted dose curve; in most records, active means well fitted curve in the direction sought with a large enough effect; inconclusive means small, poorly fitted or top-dose-only effect, or another doubt; inactive means no such curve, though single readings can be large; an effect the other way counts as inactive or inconclusive. Unless noted, on the % scale 0 is the no-effect control and ±100 the full control effect.
SMILES,HT1080-NT tox,HT1080 IDH1KD tx,ELG1 DNA repair,IL-1B inflam inh,TDP1 cell CPT,TDP1 cell noCPT
Cc1cc(N2CCOCC2)nc2ccc(NC(=O)C3CCC(C)CC3)cc12 (stereo not given),-2%,-1%,-2%,-12,?,?
CN(C)S(=O)(=O)c1cccc(NC(=O)c2cc(-c3cccs3)nc3ccccc23)c1,7%,7%,7.3µM*,-3,?,10µM*
Cc1ccc(/C=C/C(=O)Nc2ccc3nc(N4CCC(C)CC4)cc(C)c3c2)cc1,.,.,.,.,5.8µM*,3.7µM*
CCOc1ccc2c(c1)-c1c(ssc1=S)C(C)(C)N2C(=O)c1ccco1,4.6µM*,5.2µM*,?,-12,5.2µM*,2.9µM*
COc1cccc(Cn2c(=O)c(-c3cc(F)cc(F)c3)nc3cnc(N(C)C)nc32)c1,.,.,.,.,7%,-2%
O=C(/C=C/[C@H]1O[C@@H](n2ccc(=O)[nH]c2=O)[C@H](O)[C@@H]1O)NCc1ccc2c(c1)OCO2,-2%,4%,.,-3,-20%,30%
CCN(c1ccccc1)S(=O)(=O)c1ccc(Cl)c(NC(=O)CSc2nc(N)cc(=O)[nH]2)c1,-2%,-9%,.,18,-26%,-23%
CCCN1CCC(N2CCCC(C(=O)O)C2)CC1 (stereo not given),12%,3%,-8%,25,1%,5%
COc1cc(C(=O)N2CCCCC2c2cc(C(=O)NCc3cccnc3)no2)cc(OC)c1C (stereo not given),5%,24%,.,-3,-26%,?
Cc1ccc(-n2nnnc2SCC(=O)Nc2ccccc2N2CCCCC2)cc1C,-9%,-13%,9.2µM*,-8,?,18µM*
CC(C(=O)c1ccc(Br)cc1)[n+]1cccc2ccccc21 (stereo not given),0%,-1%,2%,39,10µM*,9.2µM*
CCOc1cc(-c2nnc(SCC(=O)NCc3ccccc3)nc2-c2ccc(OC)c(OCC)c2)ccc1OC,.,.,.,.,5.8µM*,3.3µM*
O=C(OCC(=O)N1CCc2ccccc2C1)c1cc(=O)[nH]c2ccccc12,-4%,1%,2%,28,-5%,-12%
CCOC(=O)C1CCCN(C(=O)c2ccc3ncsc3c2)C1 (stereo not given),0%,-7%,-7%,-1,-20%,-10%
Cc1ccc(NS(=O)(=O)c2ccc(C(=O)N3CC(C)CC(C)C3)cc2)cc1 (stereo not given),0%,-28%,-6%,21,21µM*,16µM*
CC(C)Oc1ccc(F)cc1-c1cc(C(=O)NCc2ccc(C(F)(F)F)cc2)[nH]n1,?,?,.,?,16µM*,?
CCC(CC)CN1C(Nc2ccccc2)=NC[C@@H]1C,14%,10%,?,-5,?,?
CCOC(=O)C1CCN(CC(O)COc2ccc(C(C)(C)C)cc2)CC1 (stereo not given),?,?,-27%,-7,?,16µM*
CCOC(=O)c1cccc(NC(=O)c2ccccc2C)c1,3%,0%,-16%,-5,-2%,?
CSc1ccc(CN(C)C(=O)c2cccc(S(=O)(=O)NCc3ccccc3)c2)cc1,-2%,-16%,?,0,?,?
Cn1c(=O)c2cc(NC(=O)OCCF)ccc2n1Cc1cccc(C(F)(F)F)c1,20%,4%,.,-14,23µM*,23µM*
CCOC(=O)c1c(C)c(C(=O)Nc2ccc3c(c2)OCO3)c(C)n1C,16%,3%,12%,0,1%,-4%
COc1ccc(C(=O)O)c(O)c1,7%,4%,.,0,2%,-14%
CCNC(=O)C1CCCN(C(=O)C(c2ccccc2)c2ccccc2)CC1 (stereo not given),16%,-1%,.,21,7%,-19%

# High-throughput results deposited in PubChem by National Center for Advancing Translational Sciences (NCATS).
